We go through 40 compounds from PubChem BioAssay (EPA / NIEHS).

A word on the AC50: it is the concentration giving half of the maximal activity seen.

SMILES strings stand for the structures. Activity calls are given as the source filed them. How the source made its calls: active means hit-call score of the fitted dose curve at least 0.9, where 1 is the maximum; inactive means score below 0.9.

This assay can be described thus: APR_HepG2_NuclearSize_1hr: Apredica 1-hour HepG2 Assay for Nuclear Size (AID 2282670). To be noted: high-content imaging, actives raise or lower the signal. Here is the method: APR_HepG2_1hr is a cell-based, multiplexed-readout assay that uses HepG2, a human liver cell line, with measurements taken at 1 hour after chemical dosing in a 384-well plate.APR_HepG2_NuclearSize_1hr is one of 10 assay component(s) measured or calculated from the APR_HepG2_1hr assay. It is designed to make measurements of cell phenotype, a form of morphology reporter, as detected with fluorescence intensity signals by HCS Fluorescent Imaging technology.Data from the assay component APR_HepG2_NuclearSize_1hr was analyzed into 1 assay endpoint. This assay endpoint, APR_HepG2_NuclearSize_1hr, was analyzed with bidirectional fitting relative to DMSO as the negative control and baseline of activity. Using a type of morphology reporter, measures of all nuclear dna for gain or loss-of-signal activity can be used to understand the signaling at the nuclear-level. Furthermore, this assay endpoint can be referred to as a primary readout, because this assay has produced multiple assay endpoints where this one serves a signaling function. To generalize the intended target to other relatable targets, this assay endpoint is annotated to the cell morphology intended target family, where the subfamily is organelle conformation.
Cells were treated with dimethyl sulfoxide (DMSO) as a solvent control at a final concentration of 0.5% v/v or with compounds in DMSO with a resulting final DMSO concentration of 0.5% v/v. Compound treatment was done at concentrations of 0.39, 0.78, 1.56, 3.12, 6.24, 12.5, 25, 50, 100, and 200 uM in duplicate on each plate. Cells were treated with compounds for 1, 24, or 72 hr. Carbonyl […] m-chloro-phenylhydrazone (CCCP) and taxol were used as positive controls for mitochondrial function and cytoskeletal stability, respectively; DMSO served as the negative control for this experiment. Cells were fixed by the direct addition of 50 uL formaldehyde in Hank's Balanced Salt Solution (HBSS) to a final concentration of 3.7%. After incubation in the fixation medium for 30 min at room temperature (293-298 K), cells were rinsed twice with HBSS and treated with cell permeabilization buffer (16 uL of 0.5% Triton X-100) for 10 min at room temperature (293-298 K) before labeling. For mitochondrial membrane potential and mitochondrial measurements, pre-fixed cells were incubated with 50 uL of MitoTracker Red CMXRos (Invitrogen) at a concentration of 250 nM for 30 min before fixation. In the remaining cases, post-fixed cells were labeled by incubation with a multiplexed mixture of primary antibodies in HBSS for 60 min at room temperature (293-298 K) to detect immunoreactivity of c-Jun (1:500), phospho-histone H3 (1:100), phospho-histone H2A.x (1:200), p53 (1:400), alpha-tubulin (1:200) and Hoechst 33342 (2 ug/mL). Cells were labeled for multiplexed imaging on two separate plates: a) Hoechst 33342, MitoTracker Red, phospho-histone H3, and alpha-tubulin, and b) Hoechst 33342, phospho-histone H2A.x, and c-Jun. A final rinse with HBSS (50 uL) was performed before analysis. The primary and secondary antibodies for the proteins were phospho-histone H3 (rabbit anti-phospho-histone H3 and FITC-donkey anti-rabbit IgG), phospho-histone H2A.x (mouse anti-phospho-histone H2A.x and FITC-donkey anti-mouse IgG), c-Jun (rabbit anti-phospho-c-Jun and Cy3-donkey anti-rabbit IgG), p53 (sheep anti-p53 and Cy5-donkey anti-sheep IgG), alpha-tubulin (mouse anti-alpha-tubulin and Cy5-donkey anti-mouse IgG). These antibodies are available as the CellCiphr HepG2 assay kit (Millipore).Digital images of each well were captured using a Cellomics ArrayScan VTI (Thermo Scientific Cellomics) (0.8 NA objective, 0.63x optical coupler, and XF-93 filter set) at 20x magnification. The images were acquired using the autofocus feature of the ArrayScan instrument, which entails the following steps. First, the camera focuses on channel 1 (Hoechst 33342), where nuclei are identified. Second, a Z offset of 1 um is used for capturing mitochondria (MitoTracker Red). […]
`COCC(=O)N(c1c(C)cccc1C)C(C)C(=O)OC` (stereo not given): the call was inactive. Still for that read-out and setting: as for `CC(C)(C)C(=O)C(Oc1ccc(Cl)cc1)n1cncn1` (stereo not given), the entry is “inactive”. For `CSC(=O)c1c(C(F)F)nc(C(F)(F)F)c(C(=O)SC)c1CC(C)C`, the result was inactive. `COC(=O)NC(=S)Nc1ccccc1NC(=S)NC(=O)OC`: the result was inactive. With `CCOc1cc(C(C)(C)C)ccc1C1COC(c2c(F)cccc2F)=N1` (stereo not given), the result was inactive.

In the case of `CCNP(=S)(OC)O/C(C)=C/C(=O)OC(C)C` (stereo not given), the compound was called inactive.

As for `N#Cc1c[nH]cc1-c1cccc2c1OC(F)(F)O2`, the result was inactive. Regarding `CC(C)Nc1nc(Cl)nc(NC(C)C)n1`, the call was inactive. With `CCCCC(O)(Cn1cncn1)c1ccc(Cl)cc1Cl` (stereo not given), the compound was classed as inactive. Still for that read-out and setting: then `CNC(=O)N(C)c1nnc(C(C)(C)C)s1`, with “inactive”. As for `CCN(CC)c1nc(C)cc(OP(=S)(OC)OC)n1`, the compound was classed as inactive. On to `CN=C=S`, for which the outcome was inactive. For the compound `COP(=S)(OC)Oc1ccc([N+](=O)[O-])c(C)c1`, the compound was classed as inactive. Same read-out and setting: then `Nc1cnn(-c2ccccc2)c(=O)c1Cl`, with “inactive”; and `COC(=O)NS(=O)(=O)c1ccc(N)cc1`, with “inactive”; and `O=C(O)c1c(Cl)ccc2cc(Cl)cnc12`, with “inactive”. On the same count and under the same terms, as for `COC(=O)N(C(=O)N1CO[C@@]2(C(=O)OC)Cc3cc(Cl)ccc3C2=N1)c1ccc(OC(F)(F)F)cc1`, the entry is “inactive”; as for `CCOC(=O)C(C)OC(=O)c1cc(Oc2ccc(C(F)(F)F)cc2Cl)ccc1[N+](=O)[O-]` (stereo not given), “inactive”. Consider `OC(c1ccc(Cl)cc1)(c1ccc(Cl)cc1)C(Cl)(Cl)Cl`, for which the AC50 was 110 µM (active).

Consider `N#Cc1c(Cl)cccc1Cl`, for which the compound was called inactive.

On to `N#CN=C1SCCN1Cc1ccc(Cl)nc1`, for which the compound was classed as inactive. `COC(=O)c1c(C(F)F)nc(C(F)(F)F)c(C2=NCCS2)c1CC(C)C`: the compound was classed as inactive. Still for that read-out and setting: then `COP(=O)(OC)O/C(C)=C/C(=O)N(C)C`, with “inactive”.

For the compound `CN/C(=N\[N+](=O)[O-])NCc1cnc(Cl)s1`, the result was inactive. As to `CCN(CC)C(=O)C(C)Oc1cccc2ccccc12` (stereo not given), the call was inactive. For the compound `COCC(C)N(C(=O)CCl)c1c(C)csc1C` (stereo not given), the call was inactive. For `COc1cc(Cl)c(OC)cc1Cl`, the outcome was inactive.

With `CS(=O)(=O)c1cc(C(F)(F)F)ccc1C(=O)c1cnoc1C1CC1`, the compound was called inactive.

`Cn1c(-c2ccccc2)cc(-c2ccccc2)[n+]1C`: the outcome was inactive. Regarding `Cc1ccc(N=CN(C)C=Nc2ccc(C)cc2C)c(C)c1`, the compound was called inactive.

For `CC(C)Oc1cccc(NC(=O)c2ccccc2C(F)(F)F)c1`, the outcome was inactive. Regarding `CC(C)N1C(=O)N(c2ccccc2)CSC1=NC(C)(C)C`, the compound was classed as inactive. Still for that read-out and setting: as for `CCOc1nc(C(Cl)(Cl)Cl)ns1`, the entry is “inactive”; as for `COc1cc(OC)nc(NC(=O)NS(=O)(=O)c2ncccc2OCC(F)(F)F)n1`, “inactive”; as for `C=C(C)CN(CC)c1c([N+](=O)[O-])cc(C(F)(F)F)cc1[N+](=O)[O-]`, “inactive”. For the compound `COP(=S)(OC)SCn1nnc2ccccc2c1=O`, the call was inactive. For `CC1(C)CCC(=Cc2ccc(Cl)cc2)C1(O)Cn1cncn1` (stereo not given), the compound was classed as inactive.

Take `CCNC(=O)NC(=O)C(C#N)=NOC`: the result was inactive.

Consider `CC(C)NC(=O)N1CC(=O)N(c2cc(Cl)cc(Cl)c2)C1=O`, for which the result was inactive. For the compound `CCOP(=S)(OCC)Oc1nc(Cl)n(C(C)C)n1`, the result was inactive.
